Measurements reported in PubChem BioAssay (NCI).
This is part of a sample that, as a whole, favours compounds with a hit. Of some 83,000 tested, about 20% had one in any assay.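 Negative percent growth values reflect cell death: -40 means 40% of the cells present at the start died, and -100 means all died.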 Unmarked numbers belong to inactive results. Active and inactive are the calls of the source. The calls were made as follows: active = growth percent below 10; inactive = the rest.

System: NCI-H460 lung
Assay: NCI-60 one-dose screen, 48 h (100 = growth as untreated, 0 = no growth, -100 = all killed)
Conditions: 10 µM unless noted

| Compound | growth |
| --- | --- |
| CCN(CC)CCC(CNc1ccnc2cc(Cl)ccc12)c1ccc(Cl)cc1 (centres undefined) | -12.4% (active) |
| Cc1ccc(S(=O)(=O)C2=C3C(=C(c4ccccc4)c4ccccc43)CN(S(=O)(=O)c3ccc(C)cc3)C2)cc1 | 63.8% |
| O=C1C(Cl)=C(Nc2ccccn2)C(=O)c2ccccc21 | 62.6% |
| COc1cc(/C=C/C(=O)N2CCN(C(=O)/C=C/c3cc(OC)c(OC)c(OC)c3)CC2)cc(OC)c1OC | 104% |
| c1ccc(-c2nnc(-c3ccccn3)s2)nc1 | 102% |
| Cc1c(C(=O)/C=C/c2csc3ccccc23)[n+](=O)c2ccccc2n1[O-] | 66.6% |
| O=C(NCCNc1nccc(-n2ccc3cccnc32)n1)c1ccc(C(F)(F)F)cc1 | 102% |
| C=C(C)[C@@H]1C[C@@H]2Cc3cc(Cl)ccc3N1O2 | 102% |
| O=S(=O)(CC(O)(c1ccccc1)c1ccccc1)CC(O)(c1ccccc1)c1ccccc1 | 77.6% |
| NC1=NC(SCc2ccccc2CCl)c2ncn(Cc3ccccc3CCl)c2N1 (centres undefined) | 80.7% |
| C=C[C@@H]1C[C@@H]2Cc3c(C)cc(C)cc3N1O2 | 99.8% |
| COc1cc(/C=N\NC(=O)CN2CCN(c3cc4c(cc3F)c(=O)c(C(=O)N/N=C/c3cc(OC)c(OC)c(OC)c3)cn4C3CC3)CC2)cc(OC)c1OC | -23.3% (active) |
| Fc1ccc(-c2nc(-c3nc4ncccc4[nH]3)cc3c2[nH]c2ccccc23)cc1F | 91.1% |
| COc1cc(-c2nc(-c3nc4ccc(Cl)cc4[nH]3)cc3c2[nH]c2ccccc23)cc(OC)c1OC | 73.8% |
| C=C(C)[C@@H]1C[C@@H]2Cc3ccc(Cl)c(C)c3N1O2 | 106% |
| CCCCCCCCC(C)OC(=O)c1nn(C(C)=O)c2ccccc12 (centres undefined) | 110% |
| COc1cc(/C(C#N)=C/c2ccc3c(c2OC)OCO3)cc2c1OCO2 | 9.09% (active) |
| CC12CCC3C4(C)COC(c5ccco5)OC4CCC3(C)C1CC(C1=CCOC1=O)O2 (centres undefined) | 102% |
| C=C1CCC2C3(C)COC(c4ccc(N(C)C)cc4)OC3CCC2(C)C1C/C=C1/C(=O)OCC1O (centres undefined) | 74.2% |
